Data taken from PubChem BioAssay (NCATS).
Inconclusive results are not listed. Where a call stands in place of a potency, no number is given. Active and inactive are the calls of the source. Unless noted, calls come from the whole dose curve; as a rule, active = well fitted curve in the direction sought with a large enough effect in the repeat runs; inconclusive = weak or mixed curves; inactive = no such curve, though single readings can be large; an effect the other way counts as inactive or inconclusive.

Columns and labels:
[1] = target: Calcium and integrin-binding protein 1 (Homo sapiens) (UniProt Q99828); test: Primary qHTS for Identification of Calcium Integrin Binding Protein 1 (CIB1) Competitor (AID 1508620; active = well fitted curve in the direction sought with a large enough effect; an effect the other way counts as inactive or inconclusive;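 note: GST tagged CIB1 binding a fluorescein labelled alphaIIb integrin peptide tracer; top concentration of the series differs between compounds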)
Procedure, shortened: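 CIB1-GST (1 uM final) and compound incubated 15 min at room temperature before adding FITC-alphaIIb peptide tracer (100 nM final). Competition for binding read by fluorescence polarization (ex 480, em 540) after another 15 min at room temperature.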

[2] = target: Cytochrome P450 2D6 (Homo sapiens) (UniProt P10635); test: Cytochrome P450 family 2 subfamily D member 6 (CYP2D6) small molecule antagonists: luciferase biochemical (cell-free) qHTS assay (AID 1645840); note: nearly all actives have a fitted effect of over 55% in size; note: potency is the fitted concentration of half-maximal effect
Procedure, shortened: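 P450-Glo CYP2D6 system: proluciferin substrate converted by enzyme to luciferin, read by luminescence proportional to activity. Enzyme-substrate mix with compound 10 min at room temperature, then NADPH regeneration 1 h before detection reagent.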

Sequence of Calcium and integrin-binding protein 1 (Homo sapiens) (Q99828 whole entry, looked up): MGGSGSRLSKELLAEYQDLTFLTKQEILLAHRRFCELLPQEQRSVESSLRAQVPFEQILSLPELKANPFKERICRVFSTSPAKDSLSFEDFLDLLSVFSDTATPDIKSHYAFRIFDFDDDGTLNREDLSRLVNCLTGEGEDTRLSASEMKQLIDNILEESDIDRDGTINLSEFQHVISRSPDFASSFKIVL
Sequence of Cytochrome P450 2D6 (Homo sapiens) (P10635 whole entry, looked up): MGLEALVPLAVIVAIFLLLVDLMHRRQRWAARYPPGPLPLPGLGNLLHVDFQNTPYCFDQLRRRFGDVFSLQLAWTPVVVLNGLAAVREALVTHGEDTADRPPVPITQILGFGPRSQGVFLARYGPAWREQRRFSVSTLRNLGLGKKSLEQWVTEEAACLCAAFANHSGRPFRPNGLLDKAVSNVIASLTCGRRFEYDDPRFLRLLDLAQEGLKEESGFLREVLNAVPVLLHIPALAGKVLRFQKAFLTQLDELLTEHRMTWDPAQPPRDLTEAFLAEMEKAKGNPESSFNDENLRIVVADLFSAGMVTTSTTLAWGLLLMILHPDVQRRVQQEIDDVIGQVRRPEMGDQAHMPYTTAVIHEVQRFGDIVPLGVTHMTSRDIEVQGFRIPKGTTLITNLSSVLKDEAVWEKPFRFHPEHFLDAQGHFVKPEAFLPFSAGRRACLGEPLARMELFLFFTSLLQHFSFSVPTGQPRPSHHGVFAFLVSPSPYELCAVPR

**Q.** COC(=O)c1ccc(N2CCN(C)CC2)c(NC(=O)c2cccc(OC)c2)c1 was tested. Which Potency [1] did it give?
**A.** Its Potency is “inactive”.

**Q.** What about the Potency [2] of the same compound?
**A.** The Potency was 6.01 µM (active).

**Q.** Which results are given for COCc1c(Cl)ccc2c1CC[C@H]2c1ncc[nH]1?
**A.** Potency [1]: inactive; Potency [2]: 1.9 µM (active)

**Q.** For O=C(NCC1(c2nc(-c3ccccc3)cs2)CCOCC1)c1cccc(-c2noc(C(F)(F)F)n2)c1, which Potency [1] is on record?
**A.** The Potency was “inactive”.

**Q.** What about the Potency [2] of the same compound?
**A.** Its Potency is “inactive”.

**Q.** Which Potency [1] does the source give for COc1cc2c(Nc3cc(F)c(Cl)c(Cl)c3)ncnc2cc1OCC1CCCN(C)CCC1 here?
**A.** The Potency was “inactive”.

**Q.** And the Potency [2]?
**A.** Its Potency is 16.9 µM (active).

**Q.** Which Potency [1] does the source give for O=C(O)c1ccc(S(=O)(=O)N(Cc2ccc(OC(F)(F)F)cc2)c2ncc(C(F)(F)F)cc2Cl)cc1 here?
**A.** The Potency was “inactive”.

**Q.** What about the Potency [2] of the same compound?
**A.** Its Potency is “inactive”.

**Q.** With CCOc1cn(-c2ccc(F)cc2C)nc1C(=O)Nc1ccc(Oc2ccnc3cc(OC)c(OC)cc23)c(F)c1 as the compound, how does the Potency [1] read?
**A.** Its Potency is “inactive”.

**Q.** What about the Potency [2] of the same compound?
**A.** Its Potency is “inactive”.

**Q.** What does the source list for CC(C)n1nc(C#Cc2ccccc2)c2c(N)ncnc21?
**A.** Potency [1]: inactive; Potency [2]: 19 µM (active)

**Q.** Which Potency [1] does the source give for CN1CCC(NC(=O)c2cc(-c3c(O)cc(O)cc3Oc3ccc([N+](=O)[O-])cc3)on2)CC1 here?
**A.** Its Potency is “inactive”.

**Q.** And the Potency [2]?
**A.** The Potency was “inactive”.

**Q.** What does the source list for COc1ccncc1C(=O)NC(=O)Nc1ccc(-c2ccccc2)c(C(F)(F)F)c1?
**A.** Potency [1]: inactive; Potency [2]: 19 µM (active)

**Q.** What does the source list for CCCC(CCC)C(=O)NCc1ccc2c(cnn2-c2ccccc2OC)c1?
**A.** Potency [1]: inactive; Potency [2]: 13.5 µM (active)

**Q.** For O=C(OC1CN2CCC1CC2)N1CCc2ccccc2C1c1ccccc1 (stereo unspecified), which Potency [1] is on record?
**A.** The Potency was “inactive”.

**Q.** What about the Potency [2] of the same compound?
**A.** The Potency was 19 µM (active).

**Q.** With COc1ccc([C@H](Cc2ccncc2)c2ccccc2)cc1OC1CCCC1 as the compound, how does the Potency [1] read?
**A.** The Potency was “inactive”.

**Q.** And the Potency [2]?
**A.** Its Potency is 12 µM (active).

**Q.** With CCOc1cccc(NC(=O)c2ccc(N3CCCC3)c(C(F)(F)F)c2)c1 as the compound, how does the Potency [1] read?
**A.** Its Potency is “inactive”.

**Q.** And the Potency [2]?
**A.** Its Potency is “inactive”.
